A selection: hits, their analogues and other compounds. The true share with any hit is near 4.9%.
dFosB activator = activators of delta FosB homodimer, primary screen, biochemical, fluorescence polarization, TAMRA-CDK5 oligo, single point; purified delta FosB; percent of positive-control signal above neutral wells; activation, % at 25 µM; hit rate 0.99% among 340,000; Protein FosB (Mus musculus), P13346; AID 493131, 2011;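 active = mean activation above about 17%, with every replicate also reaching it, limit read from the data, passing the limit was not always enough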
Target sequence (P13346 whole entry, looked up): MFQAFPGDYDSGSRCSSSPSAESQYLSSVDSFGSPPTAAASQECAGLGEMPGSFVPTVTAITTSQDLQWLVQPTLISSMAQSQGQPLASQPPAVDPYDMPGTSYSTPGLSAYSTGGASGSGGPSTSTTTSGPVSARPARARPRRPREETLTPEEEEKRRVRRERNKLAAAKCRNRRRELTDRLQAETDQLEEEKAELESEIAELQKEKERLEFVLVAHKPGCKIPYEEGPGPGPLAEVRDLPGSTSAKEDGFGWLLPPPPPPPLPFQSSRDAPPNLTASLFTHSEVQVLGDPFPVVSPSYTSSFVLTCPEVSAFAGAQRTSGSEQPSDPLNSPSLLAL
HSP90 refold inh = HSP90 inhibitors, primary screen, cell lysate, luminescence; Rabbit reticulocyte lysate, luciferase refolding luminescence, 3 h; inhibition, % at 5.6 µM; hit rate 0.91% among 290,000; Heat shock protein HSP 90 (rabbit reticulocyte lysate; luciferase refolding); AID 1789, 2009;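 active = inhibition above the screen-wide mean plus 3 SD, computed separately per campaign, cut at about 16% in these data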;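 note: 0% = DMSO wells and 100% = 60 µM geldanamycin wells; inhibitors lower the luminescence because luciferase stays unfolded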
MPTP inh = mitochondrial permeability transition pore inhibitors, primary screen, biochemical, isolated mouse mitochondria, absorbance; Ca2+ swelling absorbance, 30 min; inhibition, % at 10 µM; hit rate 1.4% among 360,000; AID 602449, 2012;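 active = inhibition of 50% or more, scaled per plate between neutral and stimulator controls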;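 note: 0% = DMSO wells given calcium and 100% = 1 mM EGTA wells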
Platelet DG rel = inhibitors of platelet dense granule secretion, primary screen, cell-based, MLPCN, human platelets; inhibition, %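 (compounds screened at 7.5 µM in platelet-rich plasma)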; human platelet-rich plasma, SFLLRN dense granule ATP release, luminescence; hit rate 0.22% among 300,000;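 active = mean replicate score, as percent of positive control, at or above 50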
HSF1 activator = HSF-1 activators, primary screen, NIH3T3-HGL cells, MG132 stress, luminescence, single point. NIH3T3-HGL HSF-1 luciferase reporter, 8 h; 100% = twice DMSO control signal. activation, % at 9 µM. hit rate 1.7% among 300,000. AID 504408, 2011;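 active = mean replicate activation of at least 50% with a set share of replicates each reaching 50%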;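 note: 0% = median of the neutral control wells and 100% = twice that signal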
HSF1 inhib = HSF1 inhibitors in luciferase reporter cells, primary screen, cell-based, NIH3T3, luminescence. NIH3T3-HGL HSE-luciferase, MG132-induced, luminescence 8 h; active compounds read low. activity change, negative = inhibition, % at 7.5 µM (by protocol). hit rate 0.77% among 300,000;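 active = more than half of replicate wells show activity change below -50%, luminescence cut by over half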;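 note: luciferase reports HSF-1 transcriptional activity via heat shock element; 0% = median of DMSO wells and -100% = zero luminescence signal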
The depositor's hits bear a star; · = no result given.

SMILES	dFosB activator	HSP90 refold inh	MPTP inh	Platelet DG rel	HSF1 activator	HSF1 inhib
COc1ccc(S(=O)(=O)Nc2cccc(S(=O)(=O)N3CCCCCC3)c2)cc1	-2	-1	2	28	9	4
CC(OC(=O)c1ccc(F)c(S(=O)(=O)N2CCOCC2)c1)C(=O)NC1CCCC1 (stereo not given)	-1	·	-2	·	·	·
Cc1ccc(/C=C2\SC(=S)N(CCC(=O)Nc3cccnc3)C2=O)cc1	-5	0	3	-2	3	0
CCOc1ccc(CNS(=O)(=O)c2cc(CN3C(=O)c4cccnc4C3=O)ccc2OC)cc1	-10	1	2	5	-5	-1
Cc1cc(C(=O)COC(=O)CNC(=O)c2ccccc2)c(C)n1CC1CCCO1 (stereo not given)	-3	5	1	7	-60	-50*
Cc1ccc(N2C(=O)C3CC(c4ccccc4)=C4C5C=CC(C6C(=O)N(c7ccc(C)cc7C)C(=O)C56)C4C3C2=O)c(C)c1 (stereo not given)	-1	8	1	0	88*	40
Cc1ccc(S(=O)(=O)Nc2cc3c4c(c2)CCN4C(=O)CC3)cc1	-8	·	2	-8	58*	35
O=C(CSc1nc2ncccc2[nH]1)c1cccc([N+](=O)[O-])c1	3	2	1	10	66*	28
COc1cc(NC(C)CCCN)c2ncccc2c1 (stereo not given)	6	·	4	2	-9	2
O=C1NC[C@H](CCCCN2CCN(CC3CCCCC3)C(=O)C2=O)N(CC2CCCCC2)C1=O	·	·	0	·	·	·
CCOc1ccc2nc(NC(=O)Nc3cccs3)sc2c1	-3	-4	-1	-10	80*	50
CCCc1ccc2oc(C(=O)N(C)Cc3nccs3)c(C)c2c1	-3	-5	-1	-6	67*	28
CC1CCc2nc(/C(C#N)=C/c3ccncc3)sc2C1 (stereo not given)	1	6	3	7	97*	64
COc1cc(CCNC(=O)CCCn2c(=O)c3cccn3c3cccnc32)cc(OC)c1OC	-1	-6	1	-1	-3	-4
O=C(Oc1ccc(/C=N/NC(=O)c2ccccc2F)cc1)c1ccccc1	17*	-1	0	-21	2	1
CC(=O)Oc1ccc2occ(C(=O)c3ccccc3)c2c1	·	·	3	4	63*	28
COc1cccc(C(=O)COC(=O)C(C)N2C(=O)c3ccccc3C2=O)c1 (stereo not given)	-3	1	1	-5	-10	6
CCOC(=O)Nc1ccc(C(=O)Oc2ccccc2)c(O)c1	-11	0	0	1	68*	42
Cc1ccc(C(=O)C(C)OC(=O)c2ccccc2[N+](=O)[O-])cc1 (stereo not given)	-6	6	-1	3	87*	51
COc1ccc(OC)c(NC(=O)c2nc(S(=O)(=O)Cc3ccccc3)ncc2Cl)c1	-5	1	-3	23	-95	-94*
COc1ccc2oc(=O)c(C(=O)N3CCN(c4ccccc4)CC3)cc2c1	-6	-1	-1	-7	82*	44
CN1CCN(/N=C/c2ccc(Br)cc2)CC1	-1	-2	1	-3	4	3
COc1ccc(C(NC(=O)C2CCN(CCOc3ccc(Cl)cc3Cl)CC2)c2cccs2)cc1 (stereo not given)	·	·	8	·	·	·
COC(=O)c1ccc(CN2CCN(CCC(C)C)C(CCO)C2)cc1 (stereo not given)	-5	1	2	11	10	-10
O=C(CCCN1C(=O)c2ccccc2C1=O)Nc1nccs1	-5	-3	-1	-4	5	-7
COc1ccc(Nc2c3c(nc4ccccc24)CCCC3)cc1OC	2	1	5	-9	9	8
COc1ccccc1CN1CCCC(CN(CCN(C)C)C(=O)C2CCCC2)C1 (stereo not given)	-4	0	0	-1	-71	-62*
CN(C(=O)CN1C(=O)S/C(=C\c2ccccc2)C1=O)C1CCS(=O)(=O)C1 (stereo not given)	-5	4	-1	-2	-89	-86*
CCC1(c2ccccc2)NC(=O)N(CC(=O)Nc2ccc(Cl)c(S(=O)(=O)N3CCCCC3)c2)C1=O (stereo not given)	-10	·	0	·	18	11

Compound activity from PubChem BioAssay.
